A selection: hits, their analogues and other compounds. The true share with any hit is near 5.9%.
RORgamma inh: inhibitors of mouse ROR gamma transcriptional activity; actives 5.4% (n = 310,000); Drosophila S2 Gal4-RORgamma UAS-luciferase reporter, 20 h; AID 2551; Potency, µM (top dose mostly 53.6 µM), hits mostly inhibitors; further: nearly all actives have a fitted effect of over 60% in size
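Drosophila Schneider cells stably carrying a metallothionein-driven Gal4 DBD–ROR gamma fusion and a UAS-Photinus luciferase reporter were exposed to compound for 1 hr, then induced with copper sulfate (700 uM final) for 20 hr at ambient temperature before luminescence reading.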
VP16 counter: counter-screen for ROR gamma inhibitors: Gal4-VP16 reporter | Drosophila S2 Gal4-VP16 UAS-luciferase, luminescence, 20 h | actives 3.5% (n = 310,000) | AID 2546 | Potency, µM (top dose mostly 53.6 µM), actives largely listed as inhibitors;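 further: Gal4-VP16 expression switched on by copper sulfate through the metallothionein promoter; nearly all actives have a fitted effect of over 50% in size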
HEK293 tox: cytotoxicity in counter-screen for GLP-1R inverse agonists; Potency, µM (highest dose often 38.3 µM), actives largely listed as inhibitors; actives 0.13% (n = 410,000); HEK293 cAMP-luciferase reporter cells, luminescence, 24 h;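 further: loss of luciferase light is scored as toxicity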
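Luminescence readout: signal drop marks cytotoxicity. Plated cells grew 12 h at 37 °C, 5% CO2, received 23 nL compound for 24 h, then got luciferase reagent, read after 12 min at RT.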
GLP1R ag: agonists of human GLP-1 receptor; P43220; actives 0.007% (n = 380,000); AID 624172; Potency, µM (series often up to 45.6 µM), actives largely listed as activators; HEK293 GLP-1R CRE-luciferase, luminescence, 4-6 h; cells express a hypersensitive GLP-1R form
Target sequence (P43220 whole entry, looked up): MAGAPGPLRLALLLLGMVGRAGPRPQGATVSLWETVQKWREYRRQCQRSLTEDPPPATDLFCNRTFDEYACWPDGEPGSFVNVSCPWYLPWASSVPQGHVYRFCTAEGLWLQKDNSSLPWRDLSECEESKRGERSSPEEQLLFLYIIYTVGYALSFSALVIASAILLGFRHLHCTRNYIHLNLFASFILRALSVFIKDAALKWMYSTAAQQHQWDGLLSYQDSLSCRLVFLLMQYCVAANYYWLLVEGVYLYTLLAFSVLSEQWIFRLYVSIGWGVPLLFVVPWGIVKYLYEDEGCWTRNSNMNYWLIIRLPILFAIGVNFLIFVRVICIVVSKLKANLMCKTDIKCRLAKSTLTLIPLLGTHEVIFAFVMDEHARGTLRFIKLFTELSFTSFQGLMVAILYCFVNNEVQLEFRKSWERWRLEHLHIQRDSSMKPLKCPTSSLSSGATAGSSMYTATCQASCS
GLP1R inv ag: acts as inverse agonist at human GLP-1 receptor; HEK293 GLP-1R CRE-luciferase, luminescence, 24 h; GLP-1R form is constitutively active; actives 1.6% (n = 410,000); P43220; Potency, µM (doses to about 38.3 µM), actives largely listed as inhibitors; further: nearly all actives have a fitted effect of over 55% in size
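HEK293 cells stably co-expressing a cAMP-responsive luciferase reporter and constitutively active GLP-1R were seeded, incubated 12 h, then exposed to compounds for 24 h at 37 C. Luminescence was read 12 min after detection reagent; inverse agonists lower signal.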
Hits are given with their value; – = inactive; ? = inconclusive; · = no result given. The call rests on the fitted dose curve; in most records, active means well fitted curve in the direction sought with a large enough effect; inconclusive means small, poorly fitted or top-dose-only effect, or another doubt; inactive means no such curve, though single readings can be large; an effect the other way counts as inactive or inconclusive.

SMILES	RORgamma inh	VP16 counter	HEK293 tox	GLP1R ag	GLP1R inv ag
N=C1SCC(=O)N1c1nc(-c2ccccc2)cs1	8.9µM	–	–	–	–
COc1ccc(OC)c2nc3c(C(=O)NCCN(C)C)cccc3nc12	·	·	7.1µM	–	?
O=C(CSc1nc2ccccc2c(=O)n1Cc1ccc(F)cc1)NCc1cccs1	2.82µM	5.01µM	–	–	–
CCc1cccc(CC)c1NC(=S)NC(C)c1ccccc1 (stereo not drawn)	4µM	?	?	–	?
Cc1ccc([N+](=O)[O-])c(N)c1	–	–	·	·	·
Clc1ccc(-c2cnc3n2CCC3)cc1	18µM	–	–	–	–
CC(/C=C1\SC(=O)N(CCCC(=O)O)C1=O)=C\c1ccccc1	0.1µM	0.32µM	–	–	?
Cc1c(C(=O)Nc2nc3ccccc3[nH]2)cccc1[N+](=O)[O-]	7.9µM	10µM	–	–	–
CCCCOc1cccc(-c2cc(C(=O)NNC(=S)NCC)c3ccccc3n2)c1	–	?	?	–	–
COc1ccc(CNC(=O)[C@]2(C)CCC[C@@]3(C)C4CC[C@@]5(C)C[C@]4(CCC32)CC5=O)cc1 (stereo partly drawn)	·	·	–	–	10µM
O=C(NCCn1cc(SCc2ccccc2)c2ccccc21)c1ccccc1F	?	–	–	–	10µM
S=C(NCc1ccccc1)N1CCn2cccc2C1c1ccncc1 (stereo not drawn)	4µM	–	–	–	–
Cc1nn(C(C)C(=O)Nc2cccc(F)c2)c(=O)c2c1sc1ccccc12 (stereo not drawn)	·	·	–	·	–
S=C(NCc1ccc2c(c1)OCO2)NCc1ccc2c(c1)OCO2	16µM	?	–	–	–
Cc1ccccc1-n1c(-c2csc(C)c2C)n[nH]c1=S	2.8µM	6.3µM	?	–	–
O=C(N/N=C/c1ccc(-c2ccccc2)o1)c1ccccc1O	?	0.63µM	?	–	10µM
CC1(C(=O)NCc2cccc(C(F)(F)F)c2)CCN1C1Cc2ccccc2C1 (stereo not drawn)	·	·	–	–	13µM
COc1cc(NC(=S)NC(=O)c2c(OC)cccc2OC)ccc1NC(=O)c1cccs1	?	–	?	–	–
CCCCOc1ccc(C2c3c(oc4ccc(C)cc4c3=O)C(=O)N2CCCN(C)C)cc1OCC (stereo not drawn)	·	·	–	·	–
Cc1onc(-c2ccccc2)c1C(=O)NC(=S)Nc1sc2c(c1C#N)CCC(C)C2 (stereo not drawn)	2.8µM	?	–	–	–
O=C(O)c1cccc(NC(=S)NC(=O)c2ccncc2)c1	–	–	–	–	?
COc1ccc(-n2nc3c(N4CCC(C(=O)NCc5cccc(C)c5)CC4)nnc(C)c3c2C)cc1	?	20µM	–	–	?
O=C(Nc1ccccc1N1CCCC1)C1CCN(S(=O)(=O)c2cccc(C(F)(F)F)c2)CC1	·	·	–	–	?
Cc1ccc(/C=N/NC(=O)CN2CCN(S(=O)(=O)c3ccc(Br)cc3)CC2)s1	?	?	–	–	–
N#CC(c1ccccc1)C(CC(=NO)c1ccccc1)c1ccccc1 (stereo not drawn)	·	·	–	–	8.9µM
SMILES	RORgamma inh	VP16 counter	HEK293 tox	GLP1R ag	GLP1R inv ag
CCCCN(CC)CCCNC(=O)C1CCCN(c2ncnc3c2nc2n3CCCCC2)C1 (stereo not drawn)	·	·	–	·	–
COc1cccc(CN(C(=O)c2ccc(C(C)(C)C)cc2)C2CCS(=O)(=O)C2)c1 (stereo not drawn)	·	·	–	·	–
FC(F)(F)c1ccccc1NC(=S)NN1CCOCC1	–	?	–	–	–
O=C(NC(=S)Nc1ccccc1)c1csnn1	5.6µM	?	–	–	–
N#Cc1c(NC(=O)c2ccccc2)sc2c1CCCCC2	?	?	–	–	–
CCNc1nnc(-c2ccccc2OC)s1	–	–	–	–	–
CC12CC(NC(=O)N1c1cccc(C(=O)NCc3ccc4c(c3)OCO4)c1)c1cc(Cl)ccc1O2 (stereo not drawn)	?	–	?	–	1.6µM
O=C(CSc1nccc(-c2cccs2)n1)Nc1cccc(Cl)c1	?	?	–	–	–
COc1cccc(NC(=S)N/N=C2\CC(C)(C)Oc3ccc(O)cc32)c1	7.08µM	4.47µM	?	–	7.08µM
Cc1ccc(CNC(=O)Cn2c(=O)n(Cc3ccccc3)c(=O)c3c2c2cc(C)ccc2n3C)cc1	·	·	–	–	–
N=C1SCC(=O)N1c1ncc(Cc2ccccc2Cl)s1	126µM	0.71µM	?	–	?
Cc1ccc(NC(=O)c2cc(C)n(-c3cccc(C)c3)c2C)cc1	–	–	?	–	11.2µM
COc1ccc(-c2cc3ccc(O)c(CN4CCN(C)CC4)c3oc2=O)cc1OC	·	·	–	·	–
C=CCn1c(-c2cccn(Cc3ccc(Cl)cc3)c2=O)n[nH]c1=S	6.3µM	?	–	–	–
O=C(O)COc1ccccc1/C=N/NC(=O)c1ccc2c(c1)OCCO2	?	?	–	–	–
C=CCNC(=S)/N=c1/ccccn1CCC	5µM	?	–	–	–
Cc1c(NS(=O)(=O)c2ccccc2)cc(Cl)c(O)c1C	–	–	–	–	–
COc1ccc(NC(=O)CN(C)S(=O)(=O)c2ccc3c(c2)CCCN3C(C)=O)cc1Cl	·	·	–	·	–
CCC(=O)N1CCN(c2nc(CC)nc3sc4c(c23)CCCC4)CC1	–	–	–	–	?
CC(=O)c1cccc(NC(=O)CSc2ncc3c(n2)-c2cc(Cl)ccc2N(Cc2ccccc2)S3(=O)=O)c1	·	·	–	·	–
Cc1ccc(C)c(OCC(=O)NCCNC(=O)COc2cc(C)ccc2C)c1	–	–	–	–	–
